For 15 compounds, outcome and AC50 results are on record in PubChem BioAssay (EPA / NIEHS).

“And” between values parts separate entries of the source, which are not always exact repeats. Identical values can stand only once. Records with an inconclusive call do not appear. The source holds several records for some structures; these can differ, active in one and inactive in another. The source made the active and inactive calls. How the source made its calls, unless noted: active means hit-call score of the fitted dose curve at least 0.9, where 1 is the maximum; inactive means score below 0.9.

Broadly, the AC50 is the concentration at which the activity in the assay is half-maximal.

Assay [1] is described as follows: CCTE_Shafer_MEA_dev_burst_rate: CCTE's Neural Network Formation Assay for Burst Rate, Shafer Lab (AID 2284042).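 On AC50: potency for loss of burst rate below DMSO control.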 In outline:
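Rat primary cortical cultures on PEI/laminin MEA; compound from plating, re-dosed at DIV 5, 9 media change. Single-electrode bursts/recording length, well mean of active electrodes; AUC over DIV 5–12 recordings; loss-of-signal vs DMSO.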

A short description of assay [2]: CCTE_Shafer_MEA_dev_bursting_electrodes_number: CCTE's Neural Network Formation Assay for Number of Bursting Electrodes, Shafer Lab (AID 2284043; active means hit-call score of the fitted dose curve at least 0.9, where 1 is the maximum;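 on AC50: potency is for loss of bursting electrodes relative to DMSO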). In outline:
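Primary rat cortical neurons plated on 16-electrode MEA wells, exposed from day 0 with compound renewed at DIV 5 and 9. Electrodes bursting ≥1 burst per 2 min counted on days 5, 7, 9 and 12; trapezoidal AUC across days, fitted for loss versus DMSO.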

A short description of assay [3]: CCTE_Shafer_MEA_dev_per_burst_interspike_interval: CCTE's Neural Network Formation Assay for Burst Interspike Interval, Shafer Lab (AID 2284044).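 Further: mean spike spacing inside bursts as AUC over recordings on days 5 7 9 12.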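 On AC50: potency for a decrease of within-burst interspike interval below DMSO level.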 Put shortly: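 Rat cortical primary cultures, 16 electrodes/well; compound from plating, renewed with full media change DIV 5 and 9. Spikes via adaptive detector; per-burst ISI well-mean over active bursting electrodes; AUC of DIV 5/7/9/12 recordings; loss-direction fit vs DMSO.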

Assay [4] can be described thus: CCTE_Shafer_MEA_dev_burst_duration_mean: CCTE's Neural Network Formation Assay for Mean Burst Duration, Shafer Lab (AID 2284045).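 On AC50: curve fitted for loss meaning shorter burst duration than DMSO.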 In outline:
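Primary rat cortical neurons on 48-well 16-electrode MEA plates, exposed from day 0 with renewal at DIV 5 and 9; spontaneous activity recorded on days 5, 7, 9, 12. Well-mean burst duration across bursting electrodes, collapsed as trapezoidal AUC; DMSO baseline.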

Assay [5] is described as follows: CCTE_Shafer_MEA_dev_interburst_interval_mean: CCTE's Neural Network Formation Assay for Mean Interburst Interval, Shafer Lab (AID 2284046).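 Further: well-mean interburst interval of bursting electrodes as AUC over four recording days; curve fitted for decrease in interburst interval relative to DMSO.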 Put shortly: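 Rat cortical neurons, 1.5 x 10^5 cells/well, 48-well MEA; compound from day 0 through DIV 12, media and treatment renewed DIV 5/9. Recordings DIV 5, 7, 9, 12; well-mean interburst interval → trapezoidal AUC, loss direction vs DMSO.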

The nature of assay [6]: CCTE_Shafer_MEA_dev_inter_network_spike_interval_mean: CCTE's Neural Network Formation Assay for Mean Inter-network Spike Interval, Shafer Lab (AID 2284047).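 On AC50: potency for a decrease in mean inter-network spike interval below DMSO.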 In outline:
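Primary rat cortical neurons on PEI-coated 48-well MEAs (16 electrodes/well) were exposed from plating day 0 to DIV 12, with dosing renewed at DIV 5 and 9. Recordings at DIV 5, 7, 9, 12 were collapsed by trapezoidal AUC, loss-of-signal fit vs DMSO.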

A short description of assay [7]: CCTE_Shafer_MEA_dev_network_spike_number: CCTE's Neural Network Formation Assay for Number of Network Spikes, Shafer Lab (AID 2284048).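 On AC50: fit as a loss of signal meaning fewer network spikes than DMSO.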 Put shortly: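 Primary rat cortical neurons on PEI/laminin 48-well MEA plates, dosed from plating day 0 for 12 days, renewed at DIV 5 and 9. Network spike counts recorded DIV 5, 7, 9, 12, collapsed as trapezoidal AUC; DMSO baseline.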

Assay [8] has as its target Estrogen receptor (Homo sapiens) (UniProt P03372). Description: CCTE_Deisenroth_AIME_384WELL_LUC_Shift: CCTE's 384-well Estrogen Receptor Transactivation Assay with AIME metabolic competence data shift (ERTA luciferase; difference in metabolism positive and negative), Deisenroth Lab (AID 2284041).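 Further: shift is response with S9 minus without S9 so positive means metabolism raised ER signal.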 Put shortly: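 Chemicals (0.002–200 uM, 10 points) pre-incubated 2 h with alginate-encapsulated induced male Sprague Dawley rat liver S9 or S9-free, then medium applied 24 h to VM7Luc4E2 cells; luciferase. Endpoint is per-concentration difference, S9-positive minus negative.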

Assay [9] is described as follows: CCTE_Deisenroth_AIME_384WELL_CTox_Active: Cytotoxicity Assessment (CTOX) in CCTE's 384-well Estrogen Receptor Transactivation Assay with AIME metabolic competence (metabolism positive), Deisenroth Lab (AID 2284037; active means hit-call score of the fitted dose curve at least 0.9, where 1 is the maximum;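 further: chemicals first conditioned 2 h by alginate-bound induced rat liver S9 before cells; activity means signal loss indicating cell death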). Put shortly: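 Chemicals pre-incubated 2 hours with alginate-immobilised phenobarbital/beta-naphthoflavone-induced male Sprague Dawley rat liver S9, then conditioned medium applied 24 hour to VM7Luc4E2 cells. Viability by fluorogenic protease substrate; 10-point series 0.002 - 200 uM.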

A short description of assay [10]: CCTE_Deisenroth_AIME_384WELL_CTox_Inactive: Cytotoxicity Assessment (CTOX) in CCTE's 384-well Estrogen Receptor Transactivation Assay without AIME metabolic competence (metabolism negative), Deisenroth Lab (AID 2284039; active means hit-call score of the fitted dose curve at least 0.9, where 1 is the maximum;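 further: cell viability via live-cell protease substrate cleaved to fluorescent probe; cells exposed 24 h to medium preincubated 2 h with alginate-water beads without S9; loss of fluorescence signal means loss of viability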). Put shortly:
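VM7Luc4E2 human breast cells received conditioned medium from a 2 h incubation of chemical with alginate-water microspheres (no S9), then were exposed 24 h. Viability was read as protease-substrate cleavage to a fluorescent probe; loss of signal was fitted bidirectionally over 0.002–200 uM.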

Chain of Estrogen receptor (Homo sapiens) (P03372 whole entry, looked up): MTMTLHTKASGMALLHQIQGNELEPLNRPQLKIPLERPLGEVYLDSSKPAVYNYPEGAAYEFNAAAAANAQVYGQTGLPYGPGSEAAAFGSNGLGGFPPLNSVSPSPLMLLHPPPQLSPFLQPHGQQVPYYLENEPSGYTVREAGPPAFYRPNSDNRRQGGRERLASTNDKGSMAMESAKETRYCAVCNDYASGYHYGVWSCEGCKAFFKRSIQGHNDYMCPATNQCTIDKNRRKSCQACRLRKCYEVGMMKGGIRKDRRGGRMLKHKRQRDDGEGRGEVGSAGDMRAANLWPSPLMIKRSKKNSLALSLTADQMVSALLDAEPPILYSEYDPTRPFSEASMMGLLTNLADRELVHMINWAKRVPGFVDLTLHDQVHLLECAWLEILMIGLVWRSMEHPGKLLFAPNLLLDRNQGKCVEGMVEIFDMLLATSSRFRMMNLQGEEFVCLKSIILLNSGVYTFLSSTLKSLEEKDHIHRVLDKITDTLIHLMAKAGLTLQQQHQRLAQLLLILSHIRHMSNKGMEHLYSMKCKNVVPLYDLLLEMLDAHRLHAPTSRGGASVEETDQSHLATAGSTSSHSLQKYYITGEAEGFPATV

As for `COP(=S)(OC)Oc1nc(Cl)c(Cl)cc1Cl`, the compound was called inactive in assay [1], in assay [2], in assay [3], in [4], in [5] and in assay [6]. For the same compound, the compound was called inactive in assay [7].
As for `N#Cc1nn(-c2c(Cl)cc(C(F)(F)F)cc2Cl)c(N)c1S(=O)C(F)(F)F` (stereo unspecified), the result in assay [1], in assay [2], in assay [3], in assay [4], in assay [5] and in assay [6] was inactive. Also, in [7], the result was inactive.
For the compound `CC1=C(C(=O)Nc2ccccc2)SCCO1`, the outcome in assay [8] was inactive.
In the case of `Oc1ccccc1-c1ccccc1`, the result in assay [9], in [10] and in assay [8] was inactive.
Turning to `Cc1c(F)c(F)c(COC(=O)C2C(/C=C(\Cl)C(F)(F)F)C2(C)C)c(F)c1F` (stereo unspecified), the call in [10], in assay [8], in assay [3], in assay [4], in assay [5] and in assay [6] was inactive. Also, the concentration at half-maximal activity (AC50) in assay [1] is 716 nM (active); in [2], 2.72 µM (active); in [7], 311 nM (active).
As to `C=CCC1=C(C)[C@@H](OC(=O)[C@@H]2[C@@H](C=C(C)C)C2(C)C)CC1=O`, the outcome in [1], in [3], in [4], in assay [5], in [6] and in assay [7] was inactive. Also, the concentration at half-maximal activity (AC50) in assay [2] is 10 µM (active).
With `O=C(O)c1nc(Cl)ccc1Cl`, the outcome in assay [8] was inactive.
As to `CNC(=O)ON=CC(C)(C)SC`, the outcome in [1], in assay [3], in [4], in assay [5], in [6] and in assay [7] was inactive.
For `CCc1nn(C)c(C(=O)NCc2ccc(C(C)(C)C)cc2)c1Cl`, the AC50 in [9] was 1.82 µM (active). For the same compound, the call in assay [10] and in assay [8] was inactive.
On to `CCOc1cc(Oc2ccc(C(F)(F)F)cc2Cl)ccc1[N+](=O)[O-]`, for which the result in [9], in [10], in assay [8] and in [6] was inactive. For the same compound, the AC50 is 9620 nM (active) in assay [1]; 5.27 µM (active) in [2]; 11.4 µM (active) in [3]; 6.99 µM (active) in assay [4]; 4.76 µM (active) in assay [5]; 6090 nM (active) in assay [7].
In the case of `COc1cnc(OC)n2nc(NS(=O)(=O)c3c(OCC(F)F)cccc3C(F)(F)F)nc12`, the result in assay [9] and in [10] was inactive. Also, the concentration at half-maximal activity (AC50) in assay [8] is 28 µM (active).
On to `CCCCC(CC)COC(=O)c1ccccc1C(=O)OCC(CC)CCCC` (stereo unspecified), for which the AC50 in [1] is 2.98 µM (active) and 6.34 µM (active); in assay [2] it was 7.91 µM (active) and 6.07 µM (active); in assay [3], 9.06 µM (active); in assay [4], 3.18 µM (active); in assay [5], 12.6 µM (active); in assay [7], 2.32 µM (active) and 12.8 µM (active). For the same compound, the result in assay [1], in assay [2], in assay [3], in [4], in assay [5] and in assay [6] was inactive. Moreover, the result in assay [7] was inactive.
For the compound `COC(=O)N(OC)c1ccccc1COc1ccn(-c2ccc(Cl)cc2)n1`, the half-maximal activity concentration (AC50) is 2.68 µM (active) in [9]; 19.8 µM (active) in [10]; 91.4 nM (active) in assay [1]; 123 nM (active) and 13 nM (active) in [2]; 269 nM (active) and 50 nM (active) in assay [3]; 0.129 µM (active) in assay [4]. Also, the half-maximal activity concentration (AC50) in assay [5] is 264 nM (active) and 13.7 nM (active); in assay [6] it was 0.128 µM (active); in assay [7], 66.9 nM (active). Besides, the result in [8], in assay [1], in assay [4], in assay [6] and in assay [7] was inactive.
Consider `COc1ccc(C(c2ccc(OC)cc2)C(Cl)(Cl)Cl)cc1`, for which the outcome in assay [1], in [3], in assay [4], in assay [5], in assay [6] and in [7] was inactive. The concentration at half-maximal activity (AC50) in assay [2] is 6.57 µM (active).
In the case of `CCCCNC(=O)OCC#CI`, the half-maximal activity concentration (AC50) in [9] is 145 µM (active); in assay [10], 124 µM (active); in assay [1], 3.94 µM (active) and 1.33 µM (active); in assay [2], 3.82 µM (active) and 1.48 µM (active); in assay [3], 7.65 µM (active) and 1.63 µM (active); in assay [4] it was 4.03 µM (active) and 1.28 µM (active). The half-maximal activity concentration (AC50) in assay [5] is 3.24 µM (active) and 2.21 µM (active); in assay [7] it was 2.92 µM (active) and 1.21 µM (active). Further, the result in assay [8] and in [6] was inactive.
